# PubChem BioAssay AID729 (The Scripps Research Institute Molecular Screening Center, 2007)
# Among all 97,000 compounds or so, about 450 (0.46%) were called active. What follows is part of a selection rich in actives, with near analogues and random picks from the rest. Unmarked numbers belong to inactive results. Cut-off read from the data, not from the text of the source: active = activation above about 16%; inactive = the rest.
# Biological target: Sphingosine 1-phosphate receptor 2 (Homo sapiens) (UniProt O95136)
# Sequence (O95136 whole entry, looked up): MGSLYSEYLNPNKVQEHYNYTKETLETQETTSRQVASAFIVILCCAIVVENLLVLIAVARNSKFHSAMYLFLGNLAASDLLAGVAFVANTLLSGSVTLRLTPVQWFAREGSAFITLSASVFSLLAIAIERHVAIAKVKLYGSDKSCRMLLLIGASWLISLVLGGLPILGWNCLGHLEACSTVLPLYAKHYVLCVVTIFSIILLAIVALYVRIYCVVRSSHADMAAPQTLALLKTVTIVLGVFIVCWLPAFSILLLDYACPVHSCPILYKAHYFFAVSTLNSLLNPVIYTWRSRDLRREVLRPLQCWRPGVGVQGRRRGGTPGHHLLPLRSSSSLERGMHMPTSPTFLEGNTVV
# Test: activation of human S1P2 receptor – cell-based, primary screen (AID 729);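 note: 0% = vehicle low control and 100% = maximal reference agonist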
# Conditions: S1P2-expressing cell line, agonist reporter read-out; at 4.5 µM; hits give high values
row,SMILES,activation
1,c1ccc2c(-c3nn4nnnc4c4ccccc34)cccc2c1,-3.13%
2,Cc1nn(Cc2ccc(C(=O)N3N=C(C(F)F)CC3(O)C(F)F)cc2)c(C)c1[N+](=O)[O-] (configuration not stated),-4.76%
3,CCCCCOC(=O)C1=C(C)Nc2nnnn2C1c1ccc(OC)c(OC)c1OC (configuration not stated),-4.69%
4,COc1ccc(-c2cc(C(=O)n3cnc4ccccc43)c3ccccc3n2)cc1,-1.61%
5,CONC(=O)c1cc(OCC(F)(F)F)ccc1OCC(F)(F)F,-3.47%
6,Cc1cc(C)n(-c2nc(O)cc(=O)[nH]2)n1,-4.33%
7,CCNC(=O)NC(=O)C(C)OC(=O)c1cc(S(=O)(=O)N2CCCCCC2)ccc1OC (configuration not stated),-4.87%
8,CN1C(=O)C(CC(N)=O)N(NC(=O)c2ccc(Cl)cc2)C1=S (configuration not stated),-7.47%
9,N#Cc1c(C(F)(F)F)cc(-c2ccccc2)nc1SCC(=O)N1CCOCC1,-6.15%
10,Cc1ccc(-n2c(SCC(=O)Nc3ccc4c(c3)OCO4)nnc2-c2ccccn2)cc1,-1.29%
11,C=CCO/N=C(\C)c1c(O)c(C)c(-c2ccccc2)n(-c2ccccc2)c1=O,-3%
12,COCCOC(=O)C1=C(C)Nc2nc(C)nn2C1c1ccccc1 (configuration not stated),0.76%
13,Cc1c(CCO)c(=O)[nH]n1C(=O)c1c(F)cccc1F,-3.16%
14,Cc1nnc(SCC(=O)Nc2ncc3c(n2)CC(C)(C)CC3=O)s1,-4.47%
15,O=C(Nc1ccccc1)c1ccc2nsnc2c1,-2.63%
16,CCC(C)n1c(-c2cc(OC)c(OC)c(OC)c2)nc2nc3ccccc3nc21 (configuration not stated),16.8% (active)
17,Cc1nnc(SC(C)C(=O)Nc2ccc(S(=O)(=O)NC3CCCCC3)cc2)s1 (configuration not stated),-4.5%
18,COC(=O)C1=CN(C)C=C(C(=O)OC)C1c1ccc(Cl)cc1Cl,32.1% (active)
19,COc1ccc(Cc2nnc(SCC(=O)c3cccc([N+](=O)[O-])c3)n2C)cc1,-3.41%
20,N#CCSc1nc2c(c(=O)n1Cc1ccccc1)C1(CCCC1)Cc1ccccc1-2,-7.66%
21,Cn1nnnc1SCC(=O)Nc1ccccc1C(=O)NC1CC1,-4.5%
22,COc1ccccc1CCNC(=O)c1cnccn1,-1.07%
23,CC(C)C(=O)Nc1ccc2c(c1)oc1ccccc12,0.25%
24,CCOc1ccc(NC(=O)CN(C)CC(=O)Nc2cccc(Cl)c2C)cc1OCC,-8.46%
25,CCOc1ccccc1N(CC(=O)Nc1ccccc1C(=O)OC)S(C)(=O)=O,-7.41%
26,C=C(C)Cn1c(N2CCN(CC)CC2)nc2c1c(=O)[nH]c(=O)n2C,-3.08%
27,N#C/C(=C/c1ccc(Cl)cc1)NC(=O)c1ccccc1,-4.04%
